Legend:
Experiment in all cases: log2 ratio of Biotin-Ahx-Ub-VS probe labelling (compound/DMSO); higher = less target engagement, active = hit call of the paper (q ≤ 0.05, log2 ratio ≤ -1)
Settings in all cases: treatment time: 3 h
[1] = compound: CCC1N(CCc2sccc12)C(=O)CCl
In short: (§1)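 HEK293T lysate (495 µg per sample, in Tris/CHAPS/IGEPAL buffer with protease inhibitors) was exposed in triplicate to compound at 50 or 200 µM, or to DMSO, for 3 h, then to Biotin-Ahx-Ub-VS (0.5 µM final) for 1 h. The labelled DUBs were enriched on NeutrAvidin, digested with LysC and trypsin, and analysed by diaPASEF LC-MS/MS. Average base-two log ratios of compound over DMSO came from median-normalised label-free quantities by unpaired t-test. Only proteins with at least 2 unique peptides were used.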

[2] = compound: CN1c2ccccc2C(CS1(=O)=O)NC(=O)CCl
In short: as §1

[3] = compound: Cl.ClCC(=O)N1CCc2ncncc2C1
In short: as §1

[4] = compound: Cl.Cn1ncc2C(CCCc12)NC(=O)CCl
In short: as §1

[5] = compound: ClCC(=O)NC1CCOc2ccccc12
In short: as §1

[6] = compound: ClCC(=O)NC1CCCc2ccccc12
In short: (§2)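 HEK293T lysate (495 µg per sample, in Tris/CHAPS/IGEPAL buffer with protease inhibitors) was treated in triplicate with compound over a concentration series or DMSO for 3 h, then with Biotin-Ahx-Ub-VS (0.5 µM final) for 1 h. Labelled DUBs were NeutrAvidin-enriched, digested with LysC and trypsin, and run by diaPASEF LC-MS/MS. Spectronaut label-free protein quantities were global-median-normalised. Values are average log2 ratios compound/DMSO from an unpaired t-test, using proteins with ≥2 unique peptides.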

[7] = compound: ClCC(=O)N[C@@H]1CCCc2ccccc12
In short: as §2

[8] = compound: ClCC(=O)N[C@H]1CCCc2ccccc12
In short: as §2

[9] = compound: CCC1N(CCc2cc(OC)c(Cl)cc12)C(=O)CCl
In short: as §1

[10] = compound: CCCC1N(CCc2cc(OC)c(OC)cc12)C(=O)CCl
In short: as §1

Measured: log2 ratio of Biotin-Ahx-Ub-VS probe labelling

ALG13 (UniProt Q9NP73)
Chain of UniProt Q9NP73 (Q9NP73 whole entry): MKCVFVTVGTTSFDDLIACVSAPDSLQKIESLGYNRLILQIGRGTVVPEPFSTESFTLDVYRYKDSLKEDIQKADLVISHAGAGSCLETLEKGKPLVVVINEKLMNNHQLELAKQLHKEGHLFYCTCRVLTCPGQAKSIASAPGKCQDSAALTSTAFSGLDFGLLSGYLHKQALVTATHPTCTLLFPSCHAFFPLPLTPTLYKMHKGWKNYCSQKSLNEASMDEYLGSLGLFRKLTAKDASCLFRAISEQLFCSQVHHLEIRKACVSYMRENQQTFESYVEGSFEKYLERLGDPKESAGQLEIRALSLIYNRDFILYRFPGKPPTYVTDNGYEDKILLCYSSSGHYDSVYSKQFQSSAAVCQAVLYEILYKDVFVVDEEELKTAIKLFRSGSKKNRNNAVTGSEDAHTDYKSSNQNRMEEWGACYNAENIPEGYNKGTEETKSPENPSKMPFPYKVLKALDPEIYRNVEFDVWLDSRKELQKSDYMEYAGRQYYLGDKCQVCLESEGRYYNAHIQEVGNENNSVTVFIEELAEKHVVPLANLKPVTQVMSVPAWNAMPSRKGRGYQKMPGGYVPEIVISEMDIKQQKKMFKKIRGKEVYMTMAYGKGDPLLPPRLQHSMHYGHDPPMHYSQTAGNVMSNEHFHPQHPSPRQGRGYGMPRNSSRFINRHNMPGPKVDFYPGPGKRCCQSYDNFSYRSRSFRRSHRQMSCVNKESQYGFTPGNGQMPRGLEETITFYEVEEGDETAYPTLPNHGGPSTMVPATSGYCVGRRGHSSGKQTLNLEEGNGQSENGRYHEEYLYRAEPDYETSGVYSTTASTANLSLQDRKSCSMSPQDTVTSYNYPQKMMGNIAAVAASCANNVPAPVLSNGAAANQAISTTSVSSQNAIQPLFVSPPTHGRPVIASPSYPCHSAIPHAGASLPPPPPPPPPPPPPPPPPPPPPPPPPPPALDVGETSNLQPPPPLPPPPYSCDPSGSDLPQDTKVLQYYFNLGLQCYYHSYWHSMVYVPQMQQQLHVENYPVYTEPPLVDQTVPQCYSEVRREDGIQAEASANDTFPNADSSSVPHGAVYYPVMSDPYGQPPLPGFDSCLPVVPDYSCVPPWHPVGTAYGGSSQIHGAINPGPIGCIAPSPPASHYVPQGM
inactive: [1]; compound concentration: 50uM 0.393 | [1]; compound concentration: 200uM 0.533 | [2]; compound concentration: 50uM 0.284 | [2]; compound concentration: 200uM 0.203 | [3]; compound concentration: 50uM 0.0225 | [3]; compound concentration: 200uM 0.439 | [4]; compound concentration: 50uM 0.238 | [4]; compound concentration: 200uM -0.0439 | [5]; compound concentration: 50uM 0.11 | [5]; compound concentration: 200uM 0.324 | [6]; compound concentration: 0.78uM 0.19 | [6]; compound concentration: 1.56uM 0.107 | [6]; compound concentration: 3.13uM -0.625 | [6]; compound concentration: 6.25uM -0.155 | [6]; compound concentration: 12.5uM -0.336 | [6]; compound concentration: 25uM -0.19 | [6]; compound concentration: 50uM -0.356 | [6]; compound concentration: 100uM 0.221 | [6]; compound concentration: 200uM -0.15 | [7]; compound concentration: 0.78uM 0.187 | [7]; compound concentration: 1.56uM 0.128 | [7]; compound concentration: 3.13uM 0.146 | [7]; compound concentration: 6.25uM 0.328 | [7]; compound concentration: 12.5uM 0.0757 | [7]; compound concentration: 25uM -0.0189 | [7]; compound concentration: 50uM -0.26 | [7]; compound concentration: 100uM -0.0849 | [7]; compound concentration: 200uM 0.156 | [8]; compound concentration: 0.78uM 0.0472 | [8]; compound concentration: 1.56uM -0.48 | [8]; compound concentration: 3.13uM 0.0655 | [8]; compound concentration: 6.25uM -0.00893 | [8]; compound concentration: 12.5uM -0.0224 | [8]; compound concentration: 25uM 0.337 | [8]; compound concentration: 50uM -0.216 | [8]; compound concentration: 100uM 0.0146 | [8]; compound concentration: 200uM -0.203 | [9]; compound concentration: 50uM 0.0103 | [9]; compound concentration: 200uM 0.0355 | [10]; compound concentration: 50uM 0.0738 | [10]; compound concentration: 200uM 0.242

USP20 (UniProt Q9Y2K6)
Chain of UniProt Q9Y2K6 (Q9Y2K6 whole entry): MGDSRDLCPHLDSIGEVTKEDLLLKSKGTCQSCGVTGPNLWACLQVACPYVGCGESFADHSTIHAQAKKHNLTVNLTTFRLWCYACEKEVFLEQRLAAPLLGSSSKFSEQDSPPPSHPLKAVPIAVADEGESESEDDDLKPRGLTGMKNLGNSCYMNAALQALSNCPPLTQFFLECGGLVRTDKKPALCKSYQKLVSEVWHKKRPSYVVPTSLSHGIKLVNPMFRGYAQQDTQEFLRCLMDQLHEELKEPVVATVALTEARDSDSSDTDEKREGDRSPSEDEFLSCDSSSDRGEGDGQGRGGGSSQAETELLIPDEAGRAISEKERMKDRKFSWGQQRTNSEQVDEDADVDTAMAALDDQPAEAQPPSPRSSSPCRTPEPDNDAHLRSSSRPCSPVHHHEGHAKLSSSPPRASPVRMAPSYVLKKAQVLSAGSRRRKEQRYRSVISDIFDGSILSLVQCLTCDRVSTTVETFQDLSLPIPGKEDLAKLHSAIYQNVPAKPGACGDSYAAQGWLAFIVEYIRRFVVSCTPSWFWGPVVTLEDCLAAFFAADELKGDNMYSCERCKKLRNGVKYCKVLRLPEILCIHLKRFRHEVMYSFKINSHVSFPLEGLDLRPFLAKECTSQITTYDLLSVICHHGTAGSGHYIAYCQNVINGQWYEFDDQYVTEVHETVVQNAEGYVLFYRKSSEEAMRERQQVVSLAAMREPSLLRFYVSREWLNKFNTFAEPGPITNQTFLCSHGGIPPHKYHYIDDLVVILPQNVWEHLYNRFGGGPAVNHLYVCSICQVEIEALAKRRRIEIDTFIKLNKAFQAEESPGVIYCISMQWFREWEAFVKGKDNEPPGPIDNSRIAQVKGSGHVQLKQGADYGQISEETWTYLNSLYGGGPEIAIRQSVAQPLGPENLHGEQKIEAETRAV
inactive: [6]; compound concentration: 0.78uM -0.154 | [6]; compound concentration: 1.56uM -0.0255 | [6]; compound concentration: 3.13uM -0.00841 | [6]; compound concentration: 6.25uM -0.000882 | [6]; compound concentration: 12.5uM -0.0255 | [6]; compound concentration: 25uM 0.0283 | [6]; compound concentration: 50uM 0.0248 | [6]; compound concentration: 100uM -0.235 | [6]; compound concentration: 200uM -0.41 | [7]; compound concentration: 0.78uM -0.0803 | [7]; compound concentration: 1.56uM 0.0532 | [7]; compound concentration: 3.13uM -0.0362 | [7]; compound concentration: 6.25uM -0.00476 | [7]; compound concentration: 12.5uM -0.141 | [7]; compound concentration: 25uM -0.125 | [7]; compound concentration: 50uM -0.102 | [7]; compound concentration: 100uM -0.0854 | [7]; compound concentration: 200uM -0.279 | [8]; compound concentration: 0.78uM -0.0632 | [8]; compound concentration: 1.56uM 0.0904 | [8]; compound concentration: 3.13uM -0.0898 | [8]; compound concentration: 6.25uM 0.0566 | [8]; compound concentration: 12.5uM 0.0631 | [8]; compound concentration: 25uM -0.0313 | [8]; compound concentration: 50uM 0.0027 | [8]; compound concentration: 100uM -0.13 | [8]; compound concentration: 200uM -0.329

USP25 (UniProt Q9UHP3)
Chain of UniProt Q9UHP3 (Q9UHP3 whole entry): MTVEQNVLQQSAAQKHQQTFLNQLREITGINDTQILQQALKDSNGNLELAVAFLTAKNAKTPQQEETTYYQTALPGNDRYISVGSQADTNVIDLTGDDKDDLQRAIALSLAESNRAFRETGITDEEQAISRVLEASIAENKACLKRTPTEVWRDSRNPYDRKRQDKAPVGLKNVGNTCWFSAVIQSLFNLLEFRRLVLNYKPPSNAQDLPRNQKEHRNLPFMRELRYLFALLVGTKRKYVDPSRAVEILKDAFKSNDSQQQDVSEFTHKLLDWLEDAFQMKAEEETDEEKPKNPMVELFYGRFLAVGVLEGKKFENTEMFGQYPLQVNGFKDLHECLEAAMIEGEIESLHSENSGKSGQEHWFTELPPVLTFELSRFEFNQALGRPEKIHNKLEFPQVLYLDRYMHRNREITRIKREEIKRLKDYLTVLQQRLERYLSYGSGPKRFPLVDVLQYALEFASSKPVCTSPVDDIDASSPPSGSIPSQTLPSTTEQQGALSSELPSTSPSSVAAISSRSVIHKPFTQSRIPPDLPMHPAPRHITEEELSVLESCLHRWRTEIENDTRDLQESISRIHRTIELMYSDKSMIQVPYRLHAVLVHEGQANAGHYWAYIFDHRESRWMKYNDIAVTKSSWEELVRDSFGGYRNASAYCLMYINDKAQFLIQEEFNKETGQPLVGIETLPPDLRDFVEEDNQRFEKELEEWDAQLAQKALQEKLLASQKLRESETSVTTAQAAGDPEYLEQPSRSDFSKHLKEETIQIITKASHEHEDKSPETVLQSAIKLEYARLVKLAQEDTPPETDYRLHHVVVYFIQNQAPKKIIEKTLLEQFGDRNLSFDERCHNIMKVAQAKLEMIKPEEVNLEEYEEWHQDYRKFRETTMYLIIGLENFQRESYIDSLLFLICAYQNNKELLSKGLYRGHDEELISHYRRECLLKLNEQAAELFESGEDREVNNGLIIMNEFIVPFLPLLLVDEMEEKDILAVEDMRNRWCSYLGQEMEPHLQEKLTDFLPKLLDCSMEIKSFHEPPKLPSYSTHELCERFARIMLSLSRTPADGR
active: [1]; compound concentration: 200uM -1.92 | [3]; compound concentration: 200uM -2.93 | [9]; compound concentration: 200uM -1.2
inactive: [1]; compound concentration: 50uM 0.366 | [2]; compound concentration: 50uM -0.365 | [2]; compound concentration: 200uM -0.0888 | [3]; compound concentration: 50uM -0.861 | [4]; compound concentration: 50uM 0.177 | [4]; compound concentration: 200uM -0.552 | [5]; compound concentration: 50uM 0.145 | [5]; compound concentration: 200uM -0.0181 | [6]; compound concentration: 0.78uM -0.139 | [6]; compound concentration: 1.56uM -0.159 | [6]; compound concentration: 3.13uM -0.428 | [6]; compound concentration: 6.25uM -0.379 | [6]; compound concentration: 12.5uM -0.358 | [6]; compound concentration: 25uM -0.339 | [6]; compound concentration: 50uM -0.0397 | [6]; compound concentration: 100uM -0.3 | [6]; compound concentration: 200uM -0.848 | [7]; compound concentration: 0.78uM -0.531 | [7]; compound concentration: 1.56uM -0.227 | [7]; compound concentration: 3.13uM -0.277 | [7]; compound concentration: 6.25uM -0.312 | [7]; compound concentration: 12.5uM -0.223 | [7]; compound concentration: 25uM -0.606 | [7]; compound concentration: 50uM -0.594 | [7]; compound concentration: 100uM -0.346 | [7]; compound concentration: 200uM -0.308 | [8]; compound concentration: 0.78uM -0.226 | [8]; compound concentration: 1.56uM -0.458 | [8]; compound concentration: 3.13uM -0.0391 | [8]; compound concentration: 6.25uM -0.447 | [8]; compound concentration: 12.5uM -0.421 | [8]; compound concentration: 25uM -0.293 | [8]; compound concentration: 50uM -0.255 | [8]; compound concentration: 100uM -0.504 | [8]; compound concentration: 200uM -0.644 | [9]; compound concentration: 50uM -0.56 | [10]; compound concentration: 50uM -0.02 | [10]; compound concentration: 200uM 0.295

OTUB1 (UniProt Q96FW1)
Chain of UniProt Q96FW1 (Q96FW1 whole entry): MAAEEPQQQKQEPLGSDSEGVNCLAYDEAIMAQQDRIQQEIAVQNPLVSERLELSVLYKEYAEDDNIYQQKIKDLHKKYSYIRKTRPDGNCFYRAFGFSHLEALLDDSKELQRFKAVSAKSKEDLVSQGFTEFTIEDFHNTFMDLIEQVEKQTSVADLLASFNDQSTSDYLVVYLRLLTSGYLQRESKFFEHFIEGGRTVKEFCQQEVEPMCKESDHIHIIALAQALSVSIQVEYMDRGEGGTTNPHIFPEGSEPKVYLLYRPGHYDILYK
inactive: [1]; compound concentration: 50uM -0.117 | [1]; compound concentration: 200uM -0.154 | [2]; compound concentration: 50uM -0.275 | [2]; compound concentration: 200uM -0.196 | [3]; compound concentration: 50uM -0.211 | [3]; compound concentration: 200uM -0.426 | [4]; compound concentration: 50uM 0.106 | [4]; compound concentration: 200uM -0.247 | [5]; compound concentration: 50uM -0.281 | [5]; compound concentration: 200uM -0.037 | [6]; compound concentration: 0.78uM -0.196 | [6]; compound concentration: 1.56uM -0.0742 | [6]; compound concentration: 3.13uM -0.226 | [6]; compound concentration: 6.25uM -0.309 | [6]; compound concentration: 12.5uM -0.314 | [6]; compound concentration: 25uM -0.147 | [6]; compound concentration: 50uM -0.404 | [6]; compound concentration: 100uM -0.172 | [6]; compound concentration: 200uM -0.492 | [7]; compound concentration: 0.78uM 0.0648 | [7]; compound concentration: 1.56uM -0.00906 | [7]; compound concentration: 3.13uM -0.216 | [7]; compound concentration: 6.25uM -0.197 | [7]; compound concentration: 12.5uM -0.122 | [7]; compound concentration: 25uM -0.199 | [7]; compound concentration: 50uM -0.236 | [7]; compound concentration: 100uM -0.0374 | [7]; compound concentration: 200uM -0.142 | [8]; compound concentration: 0.78uM -0.244 | [8]; compound concentration: 1.56uM -0.103
